Values without a mark were called inactive. Records with an inconclusive call do not appear. Where a call stands in place of a potency, no number is given. Active and inactive are the calls of the source. The call rests on the fitted dose curve; in most records, active means well fitted curve in the direction sought with a large enough effect in the repeat runs; inconclusive means weak or mixed curves; inactive means no such curve, though single readings can be large; an effect the other way counts as inactive or inconclusive.
Key:
[1] = Human pregnane X receptor (PXR) small molecule agonists, qHTS cell viability counter screen (AID 1346977); further: nearly all actives have a fitted effect of over 50% in size; further: potency means the concentration at half of the fitted maximal effect
Outline: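 Readout is CellTiter-Fluor fluorescence from PXR-Luc HepG2 cells. Plated cells rested 5hr, then were treated with compounds for 24hr at 37C and 5% CO2, with reagent present during the last hour.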

[2] = Caspase-3/7 induction in HepG2 cells by small molecules, qHTS assay (AID 1346978); further: nearly all actives have a fitted effect of over 15% in size
Outline: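 Wild-type HepG2 cells, 2,000/well, settled 5 hr at 37 C and 5% CO2, then compound-treated for 17 hr; caspase-3/7 activity read by luminescent Caspase-Glo 3/7 after 30 min at room temperature.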

[3] = Caspase-3/7 induction in CHO-K1 cells by small molecules, qHTS assay (AID 1346980); further: nearly all actives have a fitted effect of over 15% in size
Outline: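 Wild-type CHO-K1 cells exposed to compounds for 17hr at 37 C, 5% CO2. Caspase-3/7 activity then measured by Caspase-Glo 3/7 luminescence after 30min at room temperature.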

[4] = Caspase-3/7 induction in HepG2 cells by small molecules, qHTS cell viability counter screen (AID 1346981); further: nearly all actives have a fitted effect of over 30% in size; further: potency means the concentration at half of the fitted maximal effect; on activity change, negative = cytotoxicity: series mostly up to about 92 µM
Outline: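 Steps: seed 2,000 HepG2 cells per well; incubate 5 hr at 37 C; pin-add compounds in DMSO; incubate 16 hr; add CellTiter-Fluor; after 1 hr at 37 C and 5% CO2, read fluorescence.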

[5] = biological target: Nuclear receptor subfamily 1 group I member 2 (Homo sapiens) (UniProt O75469); assay: Human pregnane X receptor (PXR) small molecule agonists, qHTS assay (AID 1346982); further: nearly all actives have a fitted effect of over 35% in size; further: potency means the concentration at half of the fitted maximal effect
Chain of Nuclear receptor subfamily 1 group I member 2 (Homo sapiens) (O75469 whole entry, looked up): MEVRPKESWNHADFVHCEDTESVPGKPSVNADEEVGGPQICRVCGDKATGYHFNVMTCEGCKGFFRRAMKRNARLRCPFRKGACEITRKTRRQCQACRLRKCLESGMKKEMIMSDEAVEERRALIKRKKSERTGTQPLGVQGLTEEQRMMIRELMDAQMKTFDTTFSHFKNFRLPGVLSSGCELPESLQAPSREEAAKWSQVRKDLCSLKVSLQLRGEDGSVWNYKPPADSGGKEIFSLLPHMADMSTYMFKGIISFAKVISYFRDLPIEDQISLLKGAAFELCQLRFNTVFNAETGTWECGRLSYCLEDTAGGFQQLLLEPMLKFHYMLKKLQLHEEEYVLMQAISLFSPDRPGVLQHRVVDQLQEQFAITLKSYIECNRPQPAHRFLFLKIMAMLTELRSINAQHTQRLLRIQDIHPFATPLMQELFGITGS
Outline: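 Agonist mode qHTS: PXR-Luc HepG2 cells plated 5 hr before DMSO-dissolved compounds were pinned in, cultured 24 hr at 37 C, 5% CO2; ONE-Glo luminescence readout.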

[6] = biological target: Nuclear receptor subfamily 1 group I member 2 (Rattus norvegicus) (UniProt Q9R1A7); assay: Rat pregnane X receptor (rPXR) activation by small molecules, qHTS assay (AID 1346983); settings: rPXR luciferase reporter cells, One-Glo luminescence, 24 h; max activation: stronger effect = higher value; further: nearly all actives have a fitted effect of over 20% in size
Chain of Nuclear receptor subfamily 1 group I member 2 (Rattus norvegicus) (Q9R1A7 whole entry, looked up): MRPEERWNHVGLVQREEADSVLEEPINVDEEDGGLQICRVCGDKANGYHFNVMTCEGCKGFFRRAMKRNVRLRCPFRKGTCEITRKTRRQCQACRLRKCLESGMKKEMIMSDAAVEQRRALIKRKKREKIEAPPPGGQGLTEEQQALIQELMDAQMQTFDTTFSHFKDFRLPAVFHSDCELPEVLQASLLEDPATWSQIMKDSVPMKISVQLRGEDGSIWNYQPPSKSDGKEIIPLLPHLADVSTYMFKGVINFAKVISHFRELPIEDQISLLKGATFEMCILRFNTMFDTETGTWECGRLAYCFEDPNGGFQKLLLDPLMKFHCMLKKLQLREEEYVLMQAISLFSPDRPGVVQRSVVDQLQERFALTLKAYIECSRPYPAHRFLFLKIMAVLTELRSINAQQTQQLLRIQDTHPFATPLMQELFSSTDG
Outline: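 Cell-based rPXR activation assay: rPXR cells, 2,000 per well, rested 5hr at 37 C, then exposed to compounds in DMSO for 24 hr at 37 C. Luciferase activity read by One-Glo luminescence after 30 min at room temperature.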

[7] = biological target: Nuclear receptor subfamily 1 group I member 2 (Homo sapiens) (UniProt O75469); assay: CYP3A4 induction through human pregnane X receptor (PXR) by small molecules, qHTS assay (AID 1346984); further: nearly all actives have a fitted effect of over 40% in size; further: potency means the concentration at half of the fitted maximal effect
Outline: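 Steps: seed DPX-2 cells, 5 hr at 37C; pin-transfer compounds; 24 hr at 37C; add Luciferin-IPA (3uM final), 3 hr at 37C; add One-Glo, 30 min RT; read luminescence.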

[8] = biological target: Cytochrome P450 2D6 (Homo sapiens) (UniProt P10635); assay: Cytochrome P450 Family 2 Subfamily D Member 6 (CYP2D6) small molecule antagonists: luciferase reporter qHTS assay (AID 1671196); further: nearly all actives have a fitted effect of over 50% in size; further: potency means the concentration at half of the fitted maximal effect; on activity change, negative = inhibition: series mostly up to about 120 µM
Chain of Cytochrome P450 2D6 (Homo sapiens) (P10635 whole entry, looked up): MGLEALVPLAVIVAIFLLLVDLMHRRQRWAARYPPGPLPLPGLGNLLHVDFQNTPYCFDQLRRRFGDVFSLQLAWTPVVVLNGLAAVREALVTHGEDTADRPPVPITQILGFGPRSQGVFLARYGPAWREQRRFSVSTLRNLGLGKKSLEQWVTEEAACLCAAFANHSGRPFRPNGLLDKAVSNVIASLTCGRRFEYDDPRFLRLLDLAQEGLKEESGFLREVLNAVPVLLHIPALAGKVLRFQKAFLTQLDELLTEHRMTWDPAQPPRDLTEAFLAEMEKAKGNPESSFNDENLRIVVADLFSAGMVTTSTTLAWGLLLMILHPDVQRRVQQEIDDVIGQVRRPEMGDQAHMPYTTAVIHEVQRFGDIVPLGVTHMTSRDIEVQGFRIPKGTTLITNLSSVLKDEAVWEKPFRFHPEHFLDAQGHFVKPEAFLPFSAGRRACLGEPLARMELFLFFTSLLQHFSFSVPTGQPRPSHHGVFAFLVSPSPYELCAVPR
Outline: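 P450-Glo format: CYP2D6 converts a proluciferin substrate to luciferin in an NADPH-driven reaction lasting 1 h at room temperature. Light output, proportional to CYP2D6 activity, reflects interference by test chemicals.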

[9] = biological target: Nuclear receptor subfamily 1 group I member 2 (Homo sapiens) (UniProt O75469); assay: Human pregnane X receptor (PXR) activation by small molecules, qHTS assay (AID 1346985); further: nearly all actives have a fitted effect of over 40% in size
Outline: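 DPX-2 cells (HepG2 co-transfected with a PXR response element and a CYP3A4-promoter luciferase construct) were seeded at 2,000 per well, rested 5 hr at 37C, then exposed to DMSO-dissolved compounds for 24 hr. Activation was read as luciferase luminescence.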

[10] = Caspase-3/7 induction in CHO-K1 cells by small molecules, qHTS cell viability counter screen (AID 1346979); further: nearly all actives have a fitted effect of over 35% in size; further: potency means the concentration at half of the fitted maximal effect
Outline: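 To flag cytotoxic compounds, treated CHO-K1 wild-type cells were given CellTiter-Fluor at 16hr and read fluorescently after 1hr at 37C; the caspase-3/7 luminescence was measured in these same wells.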

## CCN(CC)C(C)CN1c2ccccc2Sc2ccccc21 (stereo unspecified)
[1]
  Potency: inactive
[2]
  outcome: inactive
[3]
  Potency: inactive
[4]
  Potency: inactive
[5]
  Potency: inactive
[6]
  max activation: -0.328%
[7]
  Potency: 3.98 µM (active)
[8]
  Potency: 30.9 µM (active)

## Nc1nc(N)c(-c2ccccc2)s1
[1]
  Potency: inactive
[2]
  outcome: inactive
[3]
  Potency: inactive
[4]
  Potency: inactive
[5]
  Potency: inactive
[6]
  max activation: -3.93%
[7]
  Potency: inactive
[8]
  Potency: inactive

## CCOc1ccc2[nH]cc(C(=O)NCc3ccccc3)c(=O)c2n1
[1]
  Potency: inactive
[2]
  outcome: inactive
[3]
  Potency: inactive
[4]
  Potency: inactive
[5]
  Potency: 19.3 µM (active)
[8]
  Potency: inactive

## CCCCCCCCCC=O
[1]
  Potency: inactive
[2]
  outcome: inactive
[3]
  Potency: inactive
[5]
  Potency: inactive
[8]
  Potency: inactive

## CC1=CCC(C(C)C)C=C1 (stereo unspecified)
[1]
  Potency: inactive
[2]
  outcome: inactive
[3]
  Potency: inactive
[5]
  Potency: 30.6 µM (active)
[8]
  Potency: 71 µM (active)

## NCCCOCCOCCOCCCN
[1]
  Potency: inactive
[2]
  outcome: inactive
[3]
  Potency: inactive
[4]
  Potency: inactive
[8]
  Potency: 20 µM (active)

## O=C(c1ccccc1)c1ccc2n1CCC2C(=O)O (stereo unspecified)
[1]
  Potency: inactive
[2]
  outcome: inactive
[3]
  Potency: inactive
[5]
  Potency: inactive
[6]
  max activation: 4.49%
[7]
  Potency: inactive
[8]
  Potency: inactive

## NC[C@H]1O[C@H](O[C@H]2[C@H](O)[C@@H](O[C@H]3O[C@H](CO)[C@@H](O)[C@H](N)[C@H]3O)[C@H](N)C[C@@H]2N)[C@H](O)[C@@H](O)[C@@H]1O
[1]
  activity change, negative = cytotoxicity: -6.07% [at 8.39 µM]
[2]
  caspase activation: 0.334% [at 8.39 µM]
[3]
  caspase-3/7 activation: 1.24% [at 8.39 µM]
[4]
  activity change, negative = cytotoxicity: -2.29% [at 8.39 µM]
[5]
  activation: 13.1% [at 8.39 µM]
[6]
  max activation: -1%
[7]
  Potency: inactive
[8]
  activity change, negative = inhibition: -0.562% [at 10.5 µM]

## CCCOc1ccc2nc(NC(=O)OC)[nH]c2c1
[1]
  Potency: inactive
[2]
  outcome: inactive
[3]
  Potency: inactive
[4]
  Potency: inactive
[5]
  Potency: 3.76 µM (active)
[8]
  Potency: inactive

## CN1CCN(C2=Nc3cc(Cl)ccc3Nc3ccccc32)CC1
[1]
  Potency: 23.7 µM (active)
[3]
  Potency: inactive
[4]
  Potency: 23.7 µM (active)
[5]
  Potency: inactive

## CC(=O)N(O)CCCCCNC(=O)CCC(=O)N(O)CCCCCNC(=O)CCC(=O)N(O)CCCCCN
[1]
  Potency: inactive
[3]
  Potency: inactive
[4]
  Potency: inactive
[5]
  Potency: inactive
[6]
  max activation: -2.68%
[7]
  Potency: inactive
[9]
  Potency: inactive

## CC(C)(C)c1cc(CO)cc(C(C)(C)C)c1O
[1]
  Potency: inactive
[2]
  outcome: inactive
[4]
  Potency: inactive
[8]
  Potency: 72.4 µM (active)

## Cl/C(=C\n1cncn1)c1ccc(Cl)cc1Cl
[1]
  Potency: inactive
[10]
  Potency: inactive
[3]
  Potency: inactive
[4]
  Potency: inactive
[6]
  max activation: -0.206%
[7]
  Potency: 22.4 µM (active)
[8]
  Potency: 15.5 µM (active)

## CC(CN)CCCN (stereo unspecified)
[1]
  Potency: inactive
[2]
  outcome: inactive
[4]
  Potency: inactive
[5]
  Potency: 24.3 µM (active)
[8]
  Potency: 22.4 µM (active)

## Cn1c(NCCN(CCO)CCCc2ccc([N+](=O)[O-])cc2)cc(=O)n(C)c1=O
[1]
  Potency: inactive
[10]
  Potency: inactive
[3]
  Potency: inactive
[4]
  Potency: inactive
[5]
  Potency: inactive
[6]
  max activation: -2.3%
[7]
  Potency: inactive

## CN1CCC[C@@H]1c1cccnc1
[1]
  Potency: inactive
[10]
  Potency: inactive
[4]
  Potency: inactive
[5]
  Potency: inactive
[6]
  max activation: -0.0949%
[7]
  Potency: inactive
[8]
  Potency: 38.9 µM (active)

## CC1=CC(=O)/C(=C(/C)O)C(=O)O1
[1]
  Potency: inactive
[10]
  Potency: inactive
[3]
  Potency: inactive
[4]
  Potency: inactive
[5]
  Potency: inactive
[8]
  Potency: inactive

## CCOC(=O)[C@H](CCc1ccccc1)N[C@H]1CCc2ccccc2N(CC(=O)O)C1=O
[1]
  Potency: 26.6 µM (active)
[10]
  Potency: 23.7 µM (active)
[3]
  Potency: inactive
[5]
  Potency: 23.7 µM (active)
[7]
  Potency: 10 µM (active)

## CNS(=O)(=O)Cc1ccc2[nH]cc(CCN(C)C)c2c1
[1]
  Potency: inactive
[10]
  Potency: inactive
[4]
  Potency: inactive
[5]
  Potency: inactive
[6]
  max activation: -4.94%
[7]
  Potency: inactive
[9]
  Potency: inactive
[8]
  Potency: 24.5 µM (active)

## S=C(S)NCCNC(=S)S
[1]
  Potency: inactive
[10]
  Potency: inactive
[3]
  Potency: inactive
[4]
  Potency: inactive
[5]
  Potency: inactive

## O=C(O)C(c1ccc(Cl)cc1)c1ccc(Cl)cc1
[1]
  Potency: inactive
[10]
  Potency: inactive
[3]
  Potency: inactive
[4]
  Potency: inactive
[5]
  Potency: inactive
[8]
  Potency: inactive

## Cc1cccc(C(C)(C)C)c1O
[1]
  Potency: inactive
[10]
  Potency: inactive
[3]
  Potency: inactive
[4]
  Potency: inactive
[8]
  Potency: inactive

## CCOC(=O)C1=C(C)NC(C)=C(C(=O)OC)C1c1cccc([N+](=O)[O-])c1 (stereo unspecified)
[1]
  Potency: inactive
[2]
  outcome: inactive
[8]
  Potency: inactive

## Cc1cc(C)c(S(=O)(=O)O)cc1N=Nc1cc(S(=O)(=O)O)c2ccccc2c1O
[1]
  Potency: 24.3 µM (active)
[10]
  Potency: 30.6 µM (active)
[3]
  Potency: inactive
[4]
  Potency: 34.4 µM (active)
[5]
  Potency: inactive

## CC(C)(C)C1CCCCC1O (stereo unspecified)
[1]
  Potency: inactive
[2]
  outcome: inactive
[4]
  Potency: inactive
[5]
  Potency: inactive
[8]
  Potency: inactive

## Cc1ccccn1
[1]
  Potency: inactive
[10]
  Potency: inactive
[3]
  Potency: inactive
[4]
  Potency: inactive
[6]
  max activation: -5.22%

## O=c1[nH]cnc2ccccc12
[1]
  Potency: inactive
[2]
  outcome: inactive
[4]
  Potency: inactive
[5]
  Potency: 0.398 µM (active)

From PubChem BioAssay (Tox21)
